Hits are enriched below; roughly 0.56% of the tested compounds scored in any of these assays.
CBFb-RUNX1 inh: blocks binding between human CBF-beta and RUNX1; Q01196+Q13951; AlphaScreen CBFb-His/RUNX1-biotin binding, biochemical; 230,000 tested, under 10 active; Potency, µM (titrated, usually from 59.8 µM), inactives show top-dose activity, negative = inhibition, hits mostly inhibitors; also: % of control where 0% means no effect
Target sequence (Q01196 whole entry, looked up): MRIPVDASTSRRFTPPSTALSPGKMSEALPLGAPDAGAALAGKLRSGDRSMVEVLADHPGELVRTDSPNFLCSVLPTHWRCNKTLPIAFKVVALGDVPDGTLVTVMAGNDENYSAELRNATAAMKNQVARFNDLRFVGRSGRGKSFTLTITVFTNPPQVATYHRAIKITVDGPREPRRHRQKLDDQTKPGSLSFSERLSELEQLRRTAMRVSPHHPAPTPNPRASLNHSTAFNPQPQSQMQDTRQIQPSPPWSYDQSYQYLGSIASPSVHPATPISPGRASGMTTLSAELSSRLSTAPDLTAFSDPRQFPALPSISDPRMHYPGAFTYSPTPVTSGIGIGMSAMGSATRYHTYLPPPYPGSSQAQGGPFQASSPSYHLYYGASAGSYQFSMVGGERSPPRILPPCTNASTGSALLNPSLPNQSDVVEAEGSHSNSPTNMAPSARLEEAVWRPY
Target sequence (Q13951 whole entry, looked up): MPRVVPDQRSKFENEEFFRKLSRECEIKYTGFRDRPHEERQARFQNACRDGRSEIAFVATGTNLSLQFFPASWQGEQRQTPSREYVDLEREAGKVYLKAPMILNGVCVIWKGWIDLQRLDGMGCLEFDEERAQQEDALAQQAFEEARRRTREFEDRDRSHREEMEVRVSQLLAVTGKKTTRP
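AlphaScreen binding: CBFb-His and RUNX1-biotin (30 nM each) preincubated 20 min, compound added for 15 min, then nickel and streptavidin beads for 90 min, all at room temperature. Disruption of the interaction by any mechanism counts as activity.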
PKM2 activator: increases activity of human pyruvate kinase M2 | P14618 | purified PKM2, Kinase-Glo ATP luminescence, activation; response scale: 0% is enzyme alone, no compound | Potency, µM (series often up to 57.5 µM), inactives show at the highest dose activation, hits mostly activators | actives 0.34% (n = 260,000) | AID 1631; also: potency is read from the fitted curve at half-maximal effect; % is scaled to controls: 0 for no effect and ±100 for the full control effect; nearly all actives have a fitted effect of over 55% in size
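Purified hPK-M2 (>95%) run at intermediate activity with 0.1 mM ADP and 0.5 mM PEP in 50 mM imidazole pH 7.2, KCl, MgCl2; 1 h room temperature. ATP formed read by Kinase-Glo luminescence; normalized to uninhibited and no-enzyme controls.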
Luc counter: Kinase-Glo luciferase inhibition (counter-screen); Q27757; AID 1379; Kinase-Glo luciferase, ATP luminescence, 8 min; actives 0.28% (n = 200,000); Potency, µM (series often up to 38.3 µM), inactives show at the highest dose activity change, negative = inhibition, usual class: inhibitors; also: potency is read from the fitted curve at half-maximal effect; % is scaled to controls: 0 for no effect and ±100 for the full control effect; nearly all actives have a fitted effect of over 60% in size
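Recombinant Kinase-Glo luciferase, 10 uM ATP (linear range), luciferin; imidazole pH 7.2 / KCl / MgCl2 / Tween / BSA buffer; 8 min RT; luminescence.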
GALK inhibitor: inhibitors of human galactokinase. AID 1868. Potency, µM (doses to about 57.5 µM), for the others: top-dose activity change, negative = inhibition, actives largely listed as inhibitors. P51570. actives 0.007% (n = 270,000). Purified GALK, Kinase-Glo residual ATP luminescence; also: potency is read from the fitted curve at half-maximal effect; % is scaled to controls: 0 for no effect and ±100 for the full control effect
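Kinase-Glo Plus luminescence measured ATP left after a 1 h room-temperature reaction. The reaction used 5 nM GALK, 100 uM galactose and 35 uM ATP at pH 8.0 (20 mM HEPES, 5 mM MgCl2, 60 mM NaCl, 1 mM DTT, 0.01% BSA).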
Tb PFK inh-1: T. brucei PFK enzyme inhibition; O15648; T. brucei PFK, ADP-Glo luminescence; Potency, µM (highest dose often 57.5 µM), inactives show top-dose activity, negative = inhibition, actives largely listed as inhibitors; actives 0.17% (n = 330,000); AID 485367;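 also: potency is read from the fitted curve at half-maximal effect; 0% = uninhibited 1x PFK enzyme wells and -100% = no-enzyme wells; nearly all actives have a fitted effect of over 60% in size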
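In TEA buffer at pH 8.0 with 5 mM MgCl2, enzyme (1.25 nM) converted F6P (0.5 mM) and ATP (0.1 mM) for 45 min at room temperature. ADP product was read by luciferase luminescence.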
TbPFK ATP: orthogonal confirmation of T. brucei phosphofructokinase inhibitors | AID 504636 | Potency, µM (doses to about 57.5 µM), without a hit: top-dose inhibition | actives 47% (n = 1,100) | shares compounds with Tb PFK inh-1 | Tb PFK enzyme, ATP depletion, Kinase-Glo Plus luminescence; calls by dose curve; also: potency is read from the fitted curve at half-maximal effect; nearly all actives have a fitted effect of over 60% in size
Tb PFK inh-2: T. brucei PFK enzyme inhibition, hit validation | actives 41% (n = 1,100) | Potency, µM (doses to about 57.5 µM), for the others: at the top dose activity change, negative = inhibition, most hits filed as inhibitors | AID 504637 | purified T. brucei PFK, ADP-Glo luminescence, 45 min | shares compounds with Tb PFK inh-1;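 also: potency is read from the fitted curve at half-maximal effect; plate controls were full PFK enzyme control for no effect and no enzyme control for full effect; nearly all actives have a fitted effect of over 60% in size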
Starred values were filed as active, the others as inactive; ? = inconclusive; . = not tested or not shown; [ ] = remark or other dose. Unless noted, calls follow the shape of the dose curve; as a rule, active = well fitted curve in the direction sought with a large enough effect; inconclusive = small, poorly fitted or top-dose-only effect, or another doubt; inactive = no such curve, though single readings can be large; an effect the other way counts as inactive or inconclusive.

SMILES	CBFb-RUNX1 inh	PKM2 activator	Luc counter	GALK inhibitor	Tb PFK inh-1	TbPFK ATP	Tb PFK inh-2
c1cc(CCN2CCCCC2)ccn1	.	.	-10%[7.66 µM]	.	.	.	.
O=C(CSC1=NS(=O)(=O)c2cc(Cl)ccc2N1)Nc1cccc(F)c1	.	.	.	.	?	24µM*	?
O=[N+]([O-])C(Br)Br	4%[21.7 µM]	.	.	.	.	.	.
ON=C1c2ccccc2-c2ccccc21	.	.	.	-1%	?	7%	6%
COc1ccc(/C=C2/C(=O)NC(=O)N(Cc3ccco3)C2=O)cc1	-6%	?	3%	0%	?	.	.
C=CCBr	0%[21.7 µM]	.	.	.	.	.	.
CC(=O)NC(C)c1ccc(Cl)c(Cl)c1 (stereo unspecified)	5%	0%	3%	3%	?	21µM*	30µM*
c1ccc(CN2CCC3(CCNCC3)CC2)cc1	.	.	-1%	.	.	.	.
O=C(C[C@H](c1ccccc1)c1c(O)c2ccccc2oc1=O)c1ccccc1	.	.	-4%[7.66 µM]	.	.	.	.
O=C(CCl)c1ccccc1	7%[21.7 µM]	.	.	.	.	.	.
COc1cccc(NC(=S)Nc2ccc(O)cc2)c1	-13%	-2%	.	-2%	?	?	-14%
O=c1c2ccccc2sn1-c1cc(S(=O)(=O)N2CCOCC2)ccc1N1CCOCC1	-1%	-38%	-12%	5%	13µM*	?	21µM*
Cc1c(C(=O)c2cccc3ccccc23)c2cccc3c2n1[C@@H](CN1CCOCC1)CO3	-26%	.	-1%[39.9 µM]	.	.	.	.
CCc1nn2c(N)c(/C=C3\C=Nc4ccccc43)c(=O)nc2s1	?	13%	-2%	1%	?	-26%	?
COc1cc(C=C2C(=O)NC(=O)NC2=O)ccc1OS(=O)(=O)c1ccccc1[N+](=O)[O-]	.	.	.	-4%	0%	.	.
CCOC(OCC)P(=O)(O)CCCN	24%	.	2%	.	.	.	.
CC1OC(O[C@H]2C[C@@H](O)[C@]3(CO)[C@@H]4C(CC[C@]3(O)C2)[C@@]2(O)CC[C@H](C3=CC(=O)OC3)[C@@]2(C)C[C@H]4O)C(O)C(O)C1O (stereo partly specified)	8%	.	.	.	.	.	.
C=C(Cl)CCl	0%[21.7 µM]	.	.	.	.	.	.
O=C(COc1ccc(Cl)cc1)Nc1ccc2[nH]ncc2c1	.	-5%	.	-3%	?	17µM*	24µM*
NCCP(=O)(O)O	.	.	-2%[7.66 µM]	.	.	.	.
CN1CCc2cc(O)cc3c2C1Cc1ccc(O)c(O)c1-3 (stereo unspecified)	?	.	-6%	.	.	.	.
O=C(N/N=C/c1sc2ccccc2c1O)c1cccc2ccccc12	?	-7%	-1%	2%	?	-25%	?
COCCN(C(=O)COC(=O)c1cc2c(s1)CCC2)c1c(N)n(Cc2ccccc2)c(=O)[nH]c1=O	.	.	.	.	3.8µM*	1.1µM*	1.7µM*
O=C(Cn1cnc([N+](=O)[O-])c1)Nc1ccc(F)c(Cl)c1	.	.	.	-2%	24µM*	7.6µM*	11µM*
O=C(O)Cc1ccccc1	-7%	.	0%[39.9 µM]	.	.	.	.
SMILES	CBFb-RUNX1 inh	PKM2 activator	Luc counter	GALK inhibitor	Tb PFK inh-1	TbPFK ATP	Tb PFK inh-2
O=C1Nc2cc(Cl)c(Cl)cc2N2CCNC[C@H]12	?	.	1%	.	.	.	.
O=C(Cc1cccc(C(F)(F)F)c1)Nc1ccc(S(=O)(=O)N2CCCC2)cc1	.	.	.	.	?	?	?
CC(C)(C)c1cc(C(=S)N2CCN(CCO)CC2)cc(C(C)(C)C)c1O	8%	9%	-2%	0%	30µM*	12µM*	24µM*
NC(N)=NS(=O)(=O)c1ccc(NC(=S)NC(=O)Cc2ccc(Cl)cc2)cc1	.	4%	.	3%	?	27µM*	30µM*
[O-][Cl+]O	-1%[21.7 µM]	.	.	.	.	.	.
CC(=O)CC(c1ccccc1)c1c(O)c2cccc(O)c2oc1=O (stereo unspecified)	6%	.	.	.	.	.	.
[Cl][Pd][Cl].[S-]C1=C2N=CN[C-]2[NH+]=C[N-]1.[S-]c1ncnc2[nH]cnc12	.	.	-1%[7.66 µM]	.	.	.	.
CC1(C)N=C(N)N=C(N)N1c1cccc(C(=O)Nc2ccc(S(=O)(=O)F)cc2)c1	.	.	-1%[7.66 µM]	.	.	.	.
O=C(CSc1nc(-c2ccc(F)cc2)nc2c1Cc1ccccc1O2)Nc1cccc(C(=O)O)c1	?	?	-2%	-3%	?	?	?
O=c1cc(-c2ccccc2)oc2cc(O)c(O)c(O)c12	?	.	1%	.	7.6µM*	2.7µM*	5.4µM*
CCC(=O)Nc1ccc(F)c(Cl)c1	8%	2%	-1%	-7%	30µM*	?	?
CCc1ccc(C(=O)NN(C(=O)c2cc(C)cc(C)c2)C(C)(C)C)cc1	11%	2%	1%	.	.	.	.
Clc1ccc(Cn2cc(Br)cn2)cc1Cl	24%	14%	5%	-4%	24µM*	6µM*	12µM*
O=C(CCCN1CCC2(CC1)C(=O)N(Cc1cccc(F)c1)CN2c1ccccc1)c1ccc(F)cc1	-12%	.	1%	.	.	.	.
Cc1cccc(C(=O)Nc2ccc3c(c2)C(=O)NC3=O)c1	.	-1%	.	.	?	?	30µM*
C[C@@H]1C[C@H](C)C[C@H](C)[C@@H](O)CC(=O)O[C@H]([C@H]2CCC[C@H]2C(=O)O)C/C=C/C=C(/C#N)[C@H](O)[C@@H](C)C1	-4%	.	.	.	.	.	.
CN1C(=O)NC(=O)/C(=C\C=C\c2ccccc2[N+](=O)[O-])C1=O	0%	3%	1%	0%	?	2%	?
CC1(C)CC(=O)C2=C(C1)OC1=C(C(=O)CC(C)(C)C1)C2c1ccc(O)cc1O	0%	?	0%	0%	?	1.7µM*	1.3µM*

Assay outcomes deposited in PubChem BioAssay by National Center for Advancing Translational Sciences (NCATS).
